hcDAF-12 act: activates DAF-12 receptor from parasite H. contortus; HEK293 hcDAF-12 lit1-tk-luc reporter, luminescence; 0% DMSO, 100% Δ7-dafachronic acid; activation, % at 6.8 µM; 1.4% of 370,000 active; AID 652067;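 active = activation above the mean of all tested compounds plus 3 SD, cut at about 5.5% in these data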
hgDAF-12 ag: activates the H. glycines DAF-12 receptor ligand-binding domain; HEK293 GAL4-hgDAF12 UAS-luciferase reporter, agonist luminescence; normalized to butyrate control; activation, % at 6.8 µM; 1.8% of 370,000 active;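 active = activation above a cutoff set at the mean of all screened compounds plus 3 SD, cut at about 10% in these data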
DAX1 inh-1: inhibitors of human orphan nuclear receptor DAX1 (NR0B1). inhibition, % at 6.75 µM. 0.99% of 340,000 active. HEK293 Gal4-DAX1 luciferase reporter, luminescence. AID 504766. P51843;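 active = inhibition above the mean over all tested compounds plus 3 SD, cut at about 4.2% in these data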;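 note: inhibition shows as a rise in luminescence from relieved DAX1 repression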
Target sequence (P51843 207-470 limits assumed): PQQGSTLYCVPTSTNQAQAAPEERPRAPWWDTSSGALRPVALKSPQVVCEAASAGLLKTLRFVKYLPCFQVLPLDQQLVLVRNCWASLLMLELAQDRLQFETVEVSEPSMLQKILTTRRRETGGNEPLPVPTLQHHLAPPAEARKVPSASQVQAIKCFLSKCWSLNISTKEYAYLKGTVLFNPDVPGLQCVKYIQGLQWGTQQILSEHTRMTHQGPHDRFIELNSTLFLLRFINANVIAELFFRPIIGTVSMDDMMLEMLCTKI
FXN GAA850 act: activators of GAA850 frataxin (FXN) promoter; HEK293 lucGAA850 FXN promoter luciferase reporter, 24 h; percent of 10 µM SAHA response; AID 540364; 0.56% of 360,000 active; activation, % at 6 µM;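 active = activation above the average of all compounds screened plus 3 SD, cutoff fixed separately per campaign, cut at about 7.5% in these data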
ssDAF12 agonist: S. stercoralis DAF-12 activation, primary screen. 1% of 370,000 active. AID 652126. HEK293 ssDAF-12/GRIP1 lit1-tk-luc reporter, luminescence; % of 3 µM dafachronic acid response. activation, % at 6.8 µM;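 active = activation above the mean over all tested compounds plus 3 SD, cut at about 0.9% in these data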
DAX1 inh-2: DAX1 (NR0B1) inhibition, primary screen; AID 652010; inhibition, % at 6.8 µM; HEK293T StAR-luciferase reporter, SF-1/DAX-1 repression relief; 1.1% of 370,000 active;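 active = inhibition above the mean over all tested compounds plus 3 SD, cut at about 3.6% in these data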;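 note: higher inhibition means more luminescence from relief of DAX-1 repression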
Numbers stand for hits; n = inactive; x = not tested or not shown. Hits are enriched below; roughly 4.5% of the tested compounds scored in any of these assays.

SMILES	hcDAF-12 act	hgDAF-12 ag	DAX1 inh-1	FXN GAA850 act	ssDAF12 agonist	DAX1 inh-2
CC(NC(=O)c1cc2ccc(C(F)(F)F)cc2nc1N)c1cccc2ccccc12 (stereo not drawn)	n	n	x	x	n	n
O=C(O)C1CC=CCC1C(=O)NCc1cn2ccccc2n1 (stereo not drawn)	n	n	n	n	1.1	n
Cc1cc(C)nc(N2CCN(C(=O)CSc3nc4ccccc4nc3N3CC(C)OC(C)C3)CC2)n1 (stereo not drawn)	n	n	x	x	n	n
C[C@@H]1C=CCCO[C@]12C(=O)Nc1ccccc12	n	n	x	x	n	n
O=C(CCc1ccccc1)Nc1ccccc1	n	n	n	n	n	n
COc1cccc(/C=C/C(=O)NNC(=O)c2ccncc2)c1OC	n	n	n	n	n	n
COC(=O)CSc1nc(C)c2c(n1)CCCC2	n	n	4.6	n	n	n
CNS(=O)(=O)c1ccc(NC(=S)Nc2ccc3c(c2)OCO3)cc1	n	11	n	n	n	n
O=C(CCN1C(=O)/C(=C/c2ccc(F)cc2)SC1=S)NNC(=O)c1cccnc1	n	n	4.3	n	n	n
COc1ccc(N=Nc2cc(OC)c(N)cc2OC)cc1	n	n	n	n	n	n
CCCOC(=O)c1ccc(NC(=O)CC(C)(C)C)cc1	n	13	n	n	n	3.8
C=C1C(=O)[C@]23C[C@H]1CC[C@H]2[C@]1(C)[C@@H](O)CC[C@@](C)(C(=O)O)[C@H]1C[C@@H]3O	n	n	x	x	n	4.3
O=C(O)c1ccccc1-c1ccccc1C(=O)Nc1ccc2c(c1)CCC2	n	n	n	n	n	n
Cc1cccc(/C=N/NC(=O)c2ccc(Br)cc2)c1	n	12	n	n	n	n
O=C(CCCc1cccs1)Nc1nc2c(s1)CCCC2	n	n	n	n	1.0	n
O=C(C/C=N/OCc1c(Cl)cccc1Cl)c1ccccc1	n	n	n	n	0.9	n
COc1ccc(CN2C(=O)c3cccnc3C2=O)cc1S(=O)(=O)NC(C)C	n	n	5.8	n	n	n
Cc1ccc(Cn2nnc3c2-c2ccccc2S(=O)(=O)N(C2CC2)C3)cc1	n	n	x	x	n	n
CC(COc1cccc(C#N)c1)CN1CCC(C(O)(c2ccccc2)c2ccccc2)CC1 (stereo not drawn)	n	n	x	x	n	n
Oc1c(C=Nc2ccccc2)sc(=S)n1Cc1ccccc1	n	n	n	n	n	n
O=C(NC1CCN(Cc2ccccc2)CC1)C1CCN(c2nnc(-n3cccc3)s2)CC1	n	n	n	n	n	n
Cn1c(SCc2ccc(C#N)cc2Cl)nc2ccccc21	n	12.3	4.3	n	n	n
CC(=O)c1ccc(OCCCC(=O)Nc2ccc3c(c2)OCCO3)cc1	n	n	n	n	n	n
Cc1ccccc1Cn1nc(C)c(NC(=O)c2ccccc2)c1C	n	13	n	n	n	n
CC(C)Oc1ccc(CCc2n[nH]c(=S)n2-c2ccccc2)cc1	n	n	4.3	n	n	n
SMILES	hcDAF-12 act	hgDAF-12 ag	DAX1 inh-1	FXN GAA850 act	ssDAF12 agonist	DAX1 inh-2
O=C(Nc1ccc(-c2cn3ccccc3n2)cc1)c1cccs1	n	12	n	n	n	n
C=CCNC(=S)Nc1sc2c(c1C(=O)OCC)CCN(C(=O)OCC)C2	n	n	n	n	n	n
COc1ccc(Oc2c(-c3cccs3)cnn(-c3ccc(C)cc3)c2=O)cc1	n	n	x	x	n	x
COC(=O)[C@H](C(C)C)N1Cc2nnn(CC3CCCCC3)c2-c2cc(F)ccc2S1(=O)=O	n	n	x	x	n	n
CN(C)S(=O)(=O)n1cc(/C=C(\NC(=O)c2ccccc2F)C(=O)N2CCCCC2)c2ccccc21	n	n	n	n	n	n
c1ccc(-c2nc(-c3ccncc3)no2)cc1	n	n	n	n	n	n
Cc1ccc2nc(-c3ccccc3)nn2c1	6.5	n	n	n	n	n
Cc1ccc(C(=O)CSc2nc3ccc(C(=O)NCCN4CCCCC4)cc3c(=O)[nH]2)cc1	5.6	n	n	n	n	n
COc1cc(/C=C2/C(=N)N3N=C(CC(=O)N4CCOCC4)SC3=NC2=O)ccc1OCc1ccc(F)cc1	n	n	n	n	n	3.8
CCCNC(=O)C(=O)NCCC1=CCCCC1	n	n	n	n	n	n
CCCCCC(=O)NC1CCCCN(Cc2cccc(Cl)c2)C1=O (stereo not drawn)	n	n	x	x	n	n
CCCCCCC12C(=Cc3cc(C)ccc31)c1ccccc1C(CC(=O)NCc1ccccc1)N2C(=O)OC (stereo not drawn)	n	n	x	x	n	n
COc1ccc(-n2c(=O)c3ccccc3n(CC(=O)c3ccccc3)c2=O)cc1OC	n	n	n	n	n	n
CCCCN1CCN(C2=Nc3ccccc3Sc3ccccc32)CC1	n	n	x	x	n	n
COC(=O)COc1ccsc1C(=O)OC	n	n	4.2	n	n	n
Cc1nn(-c2ccccc2)c(Cl)c1/C=N/NC(N)=O	n	n	n	n	n	n
O=C(Oc1c(CN2CCOCC2)cc(Cl)c2cccnc12)c1cccs1	n	n	n	n	n	n
Cc1noc(N)c1C(=O)Nc1ccc(C(C)(C)C)cc1	n	13	n	n	n	n
COc1ccc(-c2c(C#N)c(N)nc3c2CCC3)cc1	n	n	n	n	n	n
O=C(CSc1nnc(-c2cccs2)o1)N1CCCCC1	n	12	n	n	n	n
COC(=O)c1ccc(-c2ccc(F)cc2)nc1C	n	12	n	n	n	n
COc1ccc(OC)c2sc(N(CCCN(C)C)C(=O)CCS(=O)(=O)c3ccccc3)nc12	n	n	n	31	n	n
COc1ccc2c(c1)CN1C(=O)N(Cc3ccc(F)cc3)S(=O)(=O)CC21 (stereo not drawn)	n	n	x	x	n	n
CCC(C)N(C(=O)Cn1nc(Cc2ccncc2)c2ccccc2c1=O)C(C)CC (stereo not drawn)	n	n	x	x	n	n
Cc1c(/C=C/C(=O)c2ccccc2O)cnn1C	n	13	4.5	n	n	n
SMILES	hcDAF-12 act	hgDAF-12 ag	DAX1 inh-1	FXN GAA850 act	ssDAF12 agonist	DAX1 inh-2
CC(OC(=O)CC1Sc2ccccc2NC1=O)C(=O)N(C)Cc1ccccc1 (stereo not drawn)	n	n	n	n	1.0	n
O=C(Nc1ccc2c(c1)OCO2)NC1CCN(S(=O)(=O)c2ccc(F)cc2)CC1	n	n	x	x	n	n
O=C(Cc1ccccc1)Nc1nc(=O)c2ccccc2s1	n	n	n	n	n	n
Cc1cc(NC(=O)c2ccc(Cl)cc2)no1	n	11	n	n	n	n
O=Cc1cn(-c2ccccc2)nc1-c1ccccc1	n	n	n	n	n	n
CCCn1c(C)cc(C(=O)Cn2nnc3ccccc3c2=O)c1C	n	12	n	n	n	n

Assay outcomes as filed in PubChem.
